PAFAH1B2 inh = PAFAH1B2 enzyme inhibitors, primary screen, biochemical, fluorescence polarization, human | Platelet-activating factor acetylhydrolase IB subunit alpha2 (Homo sapiens), P68402 | recombinant PAFAH1B2, FP-rhodamine activity probe | inhibition, % at 3.39 µM | hit rate 1.2% among 340,000;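 active = inhibition above the mean of all tested compounds plus 3 SD, cut at about 24% in these data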;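 also: 0% = enzyme with DMSO and 100% = wells lacking PAFAH1B2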
Target sequence (P68402 whole entry, looked up): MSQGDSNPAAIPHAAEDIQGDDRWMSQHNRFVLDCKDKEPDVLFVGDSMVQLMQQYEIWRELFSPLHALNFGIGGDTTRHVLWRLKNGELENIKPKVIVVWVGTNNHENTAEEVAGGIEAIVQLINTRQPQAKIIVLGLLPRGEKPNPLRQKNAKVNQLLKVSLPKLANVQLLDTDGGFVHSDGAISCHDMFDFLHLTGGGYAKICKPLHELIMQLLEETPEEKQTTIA
PAFAH2 inh = PAFAH2 enzyme inhibitors, primary screen, biochemical, fluorescence polarization, human; Platelet-activating factor acetylhydrolase 2, cytoplasmic (Homo sapiens), Q99487; recombinant PAFAH2, FP-rhodamine activity probe; inhibition, % at 3.39 µM; hit rate 0.99% among 340,000;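 active = inhibition above the mean over all tested compounds plus 3 SD, cut at about 30% in these data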;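 also: inhibitors block probe labeling of enzyme so polarization drops; 0% = enzyme with DMSO and 100% = wells lacking PAFAH2 protein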
PAFAH1B3 inh = PAFAH1B3 enzyme inhibitors, primary screen, biochemical, fluorescence polarization, human; Platelet-activating factor acetylhydrolase IB subunit alpha1 (Homo sapiens), Q15102; recombinant PAFAH1B3, FP-rhodamine probe; inhibition, % at 3.39 µM; hit rate 0.28% among 340,000;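 active = inhibition above the screen-wide average of all tested compounds plus 3 SD, cut at about 25% in these data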;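 also: 0% = enzyme with DMSO only and 100% = wells lacking PAFAH1B3 protein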
Fam108B inh = mouse Fam108B serine hydrolase inhibitors, primary screen, counter-screen for RBBP9 inhibitor project, biochemical, fluorescence polarization; recombinant Fam108B, FP-Rh probe fluorescence polarization; inhibition, % at 9.51 µM; hit rate 0.33% among 300,000; AID 1947, 2009;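 active = inhibition above the screen mean inhibition plus 3 SD, computed separately per campaign, cut at about 18% in these data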;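 also: inhibitors lower polarization as less probe binds the enzyme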
pPAFAH inh = pPAFAH enzyme inhibitors, primary screen, biochemical, fluorescence polarization, human; Platelet-activating factor acetylhydrolase (Homo sapiens), Q13093; recombinant pPAFAH, FP-rhodamine probe fluorescence polarization; inhibition, % at 3.39 µM; hit rate 1.5% among 330,000; AID 463082, 2010;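 active = inhibition above the mean inhibition across the screen plus 3 SD, cut at about 25% in these data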;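 also: inhibitors block binding of the rhodamine activity-based probe so polarization drops; 0% = enzyme with DMSO and 100% = wells lacking pPAFAH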
Target sequence (Q13093 whole entry, looked up): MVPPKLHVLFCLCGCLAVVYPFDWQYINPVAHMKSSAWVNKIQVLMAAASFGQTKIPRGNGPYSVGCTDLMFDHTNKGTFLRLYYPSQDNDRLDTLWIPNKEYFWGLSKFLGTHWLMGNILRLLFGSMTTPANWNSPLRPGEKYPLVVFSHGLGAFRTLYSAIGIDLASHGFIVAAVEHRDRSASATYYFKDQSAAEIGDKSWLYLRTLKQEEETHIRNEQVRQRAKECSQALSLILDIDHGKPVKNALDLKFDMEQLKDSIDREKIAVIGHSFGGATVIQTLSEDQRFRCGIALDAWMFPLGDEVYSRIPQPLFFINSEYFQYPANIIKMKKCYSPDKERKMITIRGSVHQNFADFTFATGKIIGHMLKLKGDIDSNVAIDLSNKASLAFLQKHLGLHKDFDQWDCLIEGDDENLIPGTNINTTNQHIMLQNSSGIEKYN
PME-1 primary = PME-1 inhibitors via competitive probe labeling, primary screen, biochemical, fluorescence polarization, FP-Rh probe, HTS; recombinant PME-1; hit rate 0.53% among 320,000; inhibition, % at 5.9 µM; Protein phosphatase methylesterase 1 (Homo sapiens), Q9Y570;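 active = inhibition above the campaign mean of all compounds plus 3 SD, cut at about 26% in these data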;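 also: competitive labeling of PME-1 active site by serine hydrolase directed probe; 0% = PME-1 with DMSO and 100% = wells lacking PME-1 enzyme; inhibitors block probe labeling so polarization falls and inhibition rises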
PAFAH2 FP conf = PAFAH2 enzyme inhibitors, confirmation, biochemical, fluorescence polarization, human | shares compounds with PAFAH2 inh | recombinant PAFAH2, FP-rhodamine activity probe | inhibition, % at 3.39 µM | hit rate 65% among 2,300 | AID 493030, 2011;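 active = mean inhibition over three repeats above a set limit taken from the earlier primary screen, cut at about 30% in these data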;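 also: inhibitor blocks binding of rhodamine activity probe so polarization falls; 0% = enzyme with DMSO and 100% = wells lacking PAFAH2 protein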
Numbers without * were called inactive; / = not tested or not shown. A selection: hits, their analogues and other compounds. The true share with any hit is near 2.8%.

SMILES	PAFAH1B2 inh	PAFAH2 inh	PAFAH1B3 inh	Fam108B inh	pPAFAH inh	PME-1 primary	PAFAH2 FP conf
CN(C(=O)c1ccccc1C(=O)OCC(=O)Nc1ccc(OC(F)F)cc1)c1ccccc1	-2.9	64.6*	3.5	/	15.1	5.5	56.0*
CSc1ncccc1C(=O)OCC(=O)Nc1ccc(Cl)cn1	3.1	3.5	1.1	/	3.9	/	/
CC(=O)c1ccc(OCCCC(=O)Nc2cccc(-c3nn[nH]n3)c2)cc1	6.5	-5.7	2.0	-6.3	-1.2	-6.6	/
Cc1c(N=Nc2c(-c3ccc([N+](=O)[O-])cc3)[nH]n(C(N)=S)c2=O)cccc1[N+](=O)[O-]	14.9	55.4*	15.0	/	/	/	36.4*
Cc1cc(C)cc(NC(=O)COC(=O)CC2CCCC2)c1	3.5	80.3*	4.3	/	23.5	2.0	66.2*
O=C(COC(=O)c1ccc(F)cc1F)Nc1cc(S(=O)(=O)N2CCOCC2)ccc1Cl	3.1	34.4*	10.8	/	/	/	20.5
Nc1ccc(S(=O)(=O)Nc2nccs2)cc1N=Nc1ccccc1[N+](=O)[O-]	14.1	53.5*	20.7	/	/	/	37.5*
Cc1cccc(CSc2nc3sc(C)c(C)c3c(=O)n2Cc2ccco2)c1	0.1	2.6	1.0	-5.3	22.6	1.4	/
CCc1ccc(NC(=O)COC(=O)/C=C/c2ccco2)cc1	2.2	73.2*	3.0	/	15.2	/	73.4*
OC1(c2nc3ccccc3[nH]2)CCCCC1	2.6	-1.0	8.8	-0.3	-1.2	2.2	/
CCOc1ccc(S(=O)(=O)N2CCC(C(=O)NC3CC3)CC2)cc1C	6.0	-5.2	7.4	0.5	3.2	3.8	/
CCOc1ccc2[nH]c(C(=O)N/N=C/c3ccc(OC)cc3)cc2c1	2.1	-5.5	1.2	/	/	/	/
Cc1ccccc1-c1nc2sc(C)c(C)c2c(=O)o1	-3.3	68.4*	4.3	-1.8	0.1	-2.4	54.1*
COc1ccc(-c2cc(C)no2)cc1S(=O)(=O)NCCc1ccco1	3.2	5.7	3.2	5.4	0.4	-0.8	/
C[C@H](CO)N1C[C@H](C)[C@@H](CN(C)C(=O)Nc2ccccc2)Oc2c(NS(=O)(=O)c3cn(C)cn3)cccc2C1=O	3.0	7.7	9.5	/	-6.9	/	/
CCN(c1cccc(C)c1)S(=O)(=O)c1ccc2c(c1)NC(=O)CCS2	4.9	48.3*	0.4	3.5	8.8	5.4	35.4*
CN(CC(=O)NCC1CCCCC1)CC(=O)Nc1ccc(F)cc1	1.9	-3.9	6.0	/	-0.9	8.3	/
Nn1c(SCC(=O)Nc2ccccc2Oc2ccccc2)nnc1C1CC1	0.7	2.8	7.8	/	/	/	/
CCOC(=O)[C@@H]1[C@H]2COc3ccccc3[C@H]2N2C(=O)N(c3ccc(Cl)cc3)C(=O)[C@]12C	10.2	5.8	2.5	-6.0	2.3	3.9	/
O=C(COC(=O)c1ccco1)Nc1cccc(S(=O)(=O)N2CCCCC2)c1	5.1	48.5*	-1.0	/	-1.7	/	40.8*
COc1ccc(Br)cc1/C=N/Nc1cccc(C(=O)O)c1	-1.8	1.7	0.7	2.7	7.2	-0.7	/
N#CC1(NC(=O)COC(=O)C23CC4CC(CC(O)(C4)C2)C3)CCCCC1	3.7	48.2*	9.1	1.6	7.6	-0.5	44.9*
COc1cccc(C(=O)OCC(=O)c2c(N)n(C)c(=O)n(C)c2=O)c1	5.0	0.0	1.4	/	-3.7	-1.5	/
O=C1C(Cl)=C(Nc2ccccc2O)C(=O)N1CCc1ccccc1	6.2	44.1*	-13.8	-5.8	18.9	0.3	37.0*
Cc1cccc(/C(N)=N/OC(=O)c2cccs2)c1	4.3	44.8*	-2.2	-0.2	3.6	-1.7	30.0*
SMILES	PAFAH1B2 inh	PAFAH2 inh	PAFAH1B3 inh	Fam108B inh	pPAFAH inh	PME-1 primary	PAFAH2 FP conf
CC1CCCC(NC(=O)COC(=O)c2ccccc2[N+](=O)[O-])C1C (centres undefined)	6.2	65.0*	1.5	-0.2	7.0	-2.4	56.9*
Nc1n[nH]c(C2CC2)c1N=Nc1ccc(Cl)cc1	/	/	/	3.2	16.4	0.2	/
O=C1c2cccc3c(N4CCCCC4)ccc(c23)C(=O)N1c1ccccn1	2.9	1.1	-6.4	2.9	3.7	-4.8	/
CCOc1ccccc1-c1nc(-c2cc3ccc(C)cc3[nH]c2=O)no1	-3.0	51.8*	0.1	-6.3	-1.3	1.5	32.4*
COc1ccc(C(=O)OCC(=O)Nc2ccc(F)cc2F)cc1OC	4.5	76.2*	4.5	0.3	10.2	-5.4	72.5*
O=C(CNC(=S)N(CCCN1CCOCC1)Cc1cccs1)NCc1ccc(Cl)cc1	7.2	48.3*	0.0	5.1	3.9	16.1	37.3*
COc1cc(C=c2c3ccccc3n3c2cc(-c2ccccc2)[n+]3C)cc(OC)c1OC	-7.2	55.2*	24.9	/	/	/	19.6
O=C(COC(=O)c1ccc(O)cc1)Nc1cccc(S(=O)(=O)N2CCCCC2)c1	-0.6	52.5*	-5.8	-8.2	6.2	-14.4	55.3*
CC(=O)Nc1ccc(C(=O)OCC(=O)NC(=O)NC2CCCCC2)cc1	-2.4	53.0*	4.8	0.8	-1.6	1.5	38.6*
C[C@H](CO)N1C[C@H](C)[C@@H](CN(C)S(=O)(=O)c2cccs2)Oc2ccc(NC(=O)Nc3ccc4c(c3)OCO4)cc2C1=O	14.9	12.6	15.6	/	18.2	/	/
CCN(CC(=O)Nc1ccccc1C(F)(F)F)C(=O)c1ccc2[nH]c3c(c2c1)CC(C)CC3 (centres undefined)	1.2	0.7	3.0	3.2	10.2	5.1	/
O=C(O/N=C1/CCCc2occc21)c1ccc(F)cc1	5.7	15.1	4.6	0.5	10.0	-2.1	/
Cc1ccc(NC(=O)COC(=O)c2ccco2)cc1	5.3	61.8*	4.7	2.8	1.3	-1.7	53.3*
Cc1cc(C(=O)OCC(=O)Nc2ccc(F)c(F)c2F)c(C)o1	6.2	51.7*	3.4	5.2	8.8	-2.6	49.5*
Cc1cccc(C(=O)Nc2sc(C)c(-c3ccccc3)c2C#N)c1	1.1	47.2*	-4.1	-8.0	-0.9	-13.6	-1.3
N/C(=N\OC(=O)c1cccs1)c1cccc(Br)c1	6.2	47.2*	-1.6	0.1	9.0	-1.4	42.2*
Cc1ccc(NC(=O)COC(=O)C2CC2C)c(S(=O)(=O)N2CCCCC2)c1 (centres undefined)	-10.8	81.8*	0.2	3.0	5.3	-0.5	77.9*

Screens as filed in PubChem.
